From PubChem
Shown is part of a subset that was picked to be rich in hits.
AMA1 RON2 block – qHTS for Inhibitors of AMA1-RON; Towards Development of Antimalarial Drug Lead: Primary Screen | Potency, µM (top dose mostly 58.2 µM), usual class: inhibitors | actives 0.2% (n = 360,000) | AlphaScreen AMA1-biotinylated RON2 peptide binding | AID 720542, 2013 | Plasmodium falciparum AMA1 (3D7) - RON2 peptide interaction; note: nearly all actives have a fitted effect of over 45% in size
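AMA1 (3D7) with his tag at 25 nM final met compounds first, then biotinylated RON2 peptide at 25 nM; detection used donor plus acceptor beads, 10 µg/mL apiece, read by AlphaScreen after 30 min at room temperature.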
AmpC detergent – qHTS Inhibitors of AmpC Beta-Lactamase (assay with detergent). P00811. AmpC hydrolysis of nitrocefin, absorbance 480 nm, 0.01% Triton. actives 0.041% (n = 370,000). Potency, µM (highest dose often 114 µM), usual class: inhibitors. AID 485294, 2010; note: nearly all actives have a fitted effect of over 25% in size
Target sequence (P00811 whole entry, looked up): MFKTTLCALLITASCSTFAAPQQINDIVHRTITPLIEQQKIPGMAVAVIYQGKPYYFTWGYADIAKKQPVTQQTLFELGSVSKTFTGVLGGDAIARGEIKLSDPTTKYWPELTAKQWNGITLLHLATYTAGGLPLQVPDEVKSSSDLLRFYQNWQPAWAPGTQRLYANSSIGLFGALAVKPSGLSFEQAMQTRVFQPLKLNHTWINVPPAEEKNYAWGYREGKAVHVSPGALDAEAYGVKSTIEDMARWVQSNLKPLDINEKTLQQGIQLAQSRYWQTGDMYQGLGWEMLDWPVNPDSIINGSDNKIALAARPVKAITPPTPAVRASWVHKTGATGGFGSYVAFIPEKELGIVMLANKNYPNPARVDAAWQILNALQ
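20 mM phosphate pH 7.0 + 0.01% (detergent screen) or 0.0001% Triton X-100; 5.3 nM AmpC reagent; cpd preinc 15 min RT; nitrocefin (800 uM stock) to start; A480 q20 s × 4 min; Activity was normalised to no-enzyme and no-compound control wells.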
Shiga toxin inh – A qHTS for Small Molecule Inhibitors of Shiga Toxin; Vero cells, Shiga toxin protein synthesis inhibition reporter; inhibition, % at 38.7 µM; actives 9.2% (n = 290,000); AID 2315, 2010; in the data active = inhibition mostly above about 28%, no sharp cut-off; inactive = mostly below about 43%
AmpC no deterg – qHTS Inhibitors of AmpC Beta-Lactamase (assay without detergent) | P00811 | AmpC nitrocefin hydrolysis, absorbance 480 nm, 0.0001% Triton | Potency, µM (highest dose often 57.1 µM), actives largely listed as inhibitors | actives 0.52% (n = 330,000) | AID 485341, 2010; note: nearly all actives have a fitted effect of over 20% in size
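20 mM phosphate pH 7.0 + 0.01% (detergent screen) or 0.0001% Triton X-100; 5.3 nM AmpC reagent; cpd preinc 15 min RT; nitrocefin (800 uM stock) to start; A480 q20 s × 4 min; Activity was normalised to no-enzyme and no-compound control wells.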
SARS PLpro yeast – qHTS of Yeast-based Assay for SARS-CoV PLP; S. cerevisiae expressing SARS-CoV PLpro, growth rescue; Potency, µM (series often up to 32.9 µM), usual class: activators; actives 0.19% (n = 330,000); AID 485353, 2010; calls by dose curve; note: nearly all actives have a fitted effect of over 55% in size
CHX counter – Cycloheximide Counterscreen for Small Molecule Inhibitors of Shiga Toxin. cell reporter, cycloheximide protein synthesis inhibition counterscreen. max response, %. actives 12% (n = 300,000); in the data active = max response mostly above about 13%, no sharp cut-off; inactive = mostly below about 14%; note: read at 38.3 µM for the half of the compounds with a filed dose
Of the large screens only hits and unclear results are named; the others gave an inactive call. Unless noted, calls come from the whole dose curve; as a rule, active = well fitted curve in the direction sought with a large enough effect; inconclusive = small, poorly fitted or top-dose-only effect, or another doubt; inactive = no such curve, though single readings can be large; an effect the other way counts as inactive or inconclusive.

CCOC(=O)c1ccc(NC(=O)CCC2COc3ccccc3O2)cc1 (centres undefined)	AmpC detergent inconclusive
COC(=O)C(OC(=O)c1ccc(OC)cc1)C(=O)OC	AmpC detergent inconclusive
Cc1cc(C)c(C(=O)CSc2nc3ccccc3c(=O)[nH]2)cc1C	AmpC detergent inconclusive, AmpC no deterg 18µM
O=C(NC1CCS(=O)(=O)C1)c1ccccc1Cl (centres undefined)	none (no result: AmpC detergent, Shiga toxin inh, CHX counter)
Cc1ccc(Cl)c(OCCN2CCCC(C)C2)c1 (centres undefined)	none
O=C(NC1CC1)C1=C[C@@H](c2ccc(C(F)(F)F)cc2)C[C@@H](OCc2ccc(CO)cc2)O1	none (no result: AmpC detergent, Shiga toxin inh, AmpC no deterg, SARS PLpro yeast, CHX counter)
CC(=O)Nc1ccccc1/C=C/c1ccc2c(C)cc(C)c(O)c2n1	none
O=C(CCNS(=O)(=O)c1cccs1)N1CCCCCC1	Shiga toxin inh 102, CHX counter 33
CC(=O)COc1ccc2c3c(c(=O)oc2c1C)CCCCC3	Shiga toxin inh 63.7, CHX counter 18.9
Cc1cc(C(=O)OCC(=O)Nc2nc(-c3ccccc3)cs2)c(C)o1	none
CC(C(Sc1ccccc1N)c1ccccc1)[N+](=O)[O-] (centres undefined)	Shiga toxin inh 60.6, CHX counter 32.3
Cc1cc(NC(=O)c2ccccc2Cl)ccc1NC(=O)c1ccccc1Cl	none (no result: Shiga toxin inh)
O=S(=O)(c1ccc(Cl)cc1)N1CCC(N2CCOCC2)CC1	none
COCCCN1C(=O)C(=O)/C(=C(/O)c2ccc(OC)cc2C)C1c1cccnc1 (centres undefined)	none
O=C(NNC(=O)c1ccncc1)Nc1ccc(N=Nc2ccccc2)cc1	none (no result: AmpC detergent, Shiga toxin inh, AmpC no deterg, SARS PLpro yeast, CHX counter)
O=C(CCN1C(=O)c2ccccc2C1=O)Nc1ccc(-c2nc3ccccc3o2)cc1	Shiga toxin inh 83, CHX counter 18
CN1CCN(c2ccc(NC(=O)CN3CCOCC3)cc2F)CC1	AmpC detergent inconclusive
COc1ccc(Cc2nc(-c3ccncc3)no2)cc1	Shiga toxin inh 85, CHX counter 37
CCOc1ccc(NC(=O)CSc2ccc3ccccc3n2)cc1	none (no result: AMA1 RON2 block, Shiga toxin inh, AmpC no deterg, SARS PLpro yeast, CHX counter)
O=C(Oc1cccc2cccnc12)c1ccc(Br)o1	none
Cc1c(C(=O)Nc2cccnc2)oc2ccc(Br)cc12	Shiga toxin inh 75, CHX counter 34
CCOc1ccc(N=CC2=C(O)CC(C)(C)CC2=O)cc1	Shiga toxin inh 189
Cc1c(Br)c(C(=O)N2CCc3ccccc32)nn1C	Shiga toxin inh 62, CHX counter 91
O=C(NCCc1ccc(Cl)cc1)c1ccc2nc[nH]c2c1	none
CC(=O)c1ccc(OC(=O)N(C)c2ccccc2)cc1	Shiga toxin inh 66, CHX counter 36
CC(=O)c1ccc(NC2OC(C)C(O)C(O)C2O)cc1 (centres undefined)	none
O=C(Nc1ccc(F)cc1F)c1ccc2nc(N3CCOCC3)sc2c1	Shiga toxin inh 49, CHX counter 18
O=C(Nc1ccc(N2CCOCC2)c(F)c1)c1cccs1	Shiga toxin inh 52.8, CHX counter 43.6
CCCCn1c(SCC(=O)NC2CCS(=O)(=O)C2)nc2ccccc2c1=O (centres undefined)	SARS PLpro yeast inconclusive
CCn1c(NCc2cccs2)nc2ccccc21	none
O=S(=O)(CCNCc1cccs1)c1ccc(Cl)cc1	none
CCOC(=O)c1cnc2c(ccc3ccccc32)c1Nc1ccc(OCC)cc1	none (no result: AMA1 RON2 block, Shiga toxin inh, AmpC no deterg, SARS PLpro yeast, CHX counter)
O=c1c2ccccc2c(=O)n2n1Cc1ccccc1C2	CHX counter 14 (no result: SARS PLpro yeast)
Cc1cccc(C(=O)OCC(=O)c2ccc3c(c2)OCCO3)c1O	none (no result: AmpC detergent, Shiga toxin inh, CHX counter)
Cc1cccc(C)c1OCCNC(=O)CCC(=O)c1ccccc1	AmpC detergent inconclusive, SARS PLpro yeast inconclusive
O=C(COc1ccc(Cl)cc1)N1CCCCC1	Shiga toxin inh 52, CHX counter 34
c1ccc2c(c1)nc(Nc1ccc(N3CCCCC3)cc1)c1nncn12	CHX counter 15
O=C(/C=N/NC(=O)c1ccc(Cl)cc1Cl)c1ccccc1	Shiga toxin inh 72, CHX counter 30
O=c1[nH]c(N/N=C/c2ccccc2)nc2ccccc12	Shiga toxin inh 72, CHX counter 43
Cc1[nH]c2ccccc2c1C(=O)CSC(=S)N(C)C	Shiga toxin inh 74, CHX counter 30
O=C(Nc1ccc2oc(-c3ccccc3F)nc2c1)c1ccc2c(c1)OCCO2	AMA1 RON2 block 8.4µM, Shiga toxin inh 72, CHX counter 28
O=C1c2ccccc2C(=O)N1CCc1nc(-c2ccncc2)no1	AmpC detergent inconclusive
O=C(/C=C/c1ccco1)NC(=S)Nc1ccccn1	Shiga toxin inh 109, CHX counter 56
Cc1c(C(=O)N2CCc3ccccc3C2)sc2nc(-c3ccccc3)cn12	Shiga toxin inh 45, CHX counter 27
CCNc1nc(-c2ccc(OC(F)F)cc2)c(C)s1	Shiga toxin inh 124, CHX counter 41
CC1CCc2sc(NC(=O)c3ccc(N4C(=O)CCC4=O)cc3)c(C(N)=O)c2C1 (centres undefined)	none
Cc1ccc(C)c(NC(=O)c2ccc(OCc3c(C)noc3C)cc2)c1	none (no result: Shiga toxin inh, CHX counter)
CCOC(=O)c1ccc(N2Cc3cc(C)c(C)cc3C2)cc1O	CHX counter 19 (no result: AMA1 RON2 block)
CC(=O)c1ccc(NC(=O)CCc2nnc3ccc(N4CCCC4)nn23)cc1	Shiga toxin inh 50, CHX counter 31
Cc1[nH]cnc1C(=O)N/N=C/c1c(Cl)cccc1Cl	CHX counter 36
O=C(O)c1csc(-c2ccc(Cl)cc2)n1	none
Cc1ccc(-c2nnc(SCC#CCOC(=O)c3cccs3)o2)cc1	SARS PLpro yeast inconclusive, CHX counter 8.6
CC(=O)N1CCOc2ccc(S(=O)(=O)NCCc3ccccc3)cc21	none
CNc1nc(NCCOc2ccccc2)c2sccc2n1	none (no result: AmpC detergent, Shiga toxin inh, AmpC no deterg, SARS PLpro yeast, CHX counter)
CCn1cc(Cl)c(C(=O)Nc2nccs2)n1	Shiga toxin inh 31.5, CHX counter 33.1
O=C(NNC(=O)c1ccco1)c1ccccc1	CHX counter 19
Cc1cs/c(=N\N=C2CCCCC2)n1Cc1ccco1	AmpC detergent inconclusive, Shiga toxin inh 69.0, CHX counter 33.5
